Measured values from PubChem BioAssay.
“And” between values parts separate entries of the source, which are not always exact repeats. Equal values may be shown once. For some assays here: Measured potencies and affinities stand elsewhere. Some structures have more than one record in an assay (separate samples or runs), and their calls can disagree. The source made the active and inactive calls. Unless noted, the rule behind the calls is not given here.

What was measured:
[1] = antimalarial activity against Dd2 strain (AID 2302;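 active = growth inhibition above 50% at the single 2 µM test dose, taken to imply half-maximal potency below 2 µM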;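 note: 0% = DMSO untreated growth and 100% = chloroquine plus artemisinin killed control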); details: P. falciparum Dd2 in RBCs, LDH growth readout, 72 h; at 2 µM; stronger effect = higher value
[2] = human hepatoma cell viability loss – ATP luminescence, cytotoxicity control for P. falciparum antimalarial project, primary screen (AID 2303;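 active = inhibition above 50%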;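 note: 0% = DMSO wells and 100% = digitonin-killed cells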); details: HepG2 viability, 24-48 h, at 10 µM, stronger effect = higher value
[3] = biological target: L-lactate dehydrogenase (Plasmodium falciparum (isolate CDC / Honduras)) (UniProt Q27743); test: PfLDH activity inhibition – cell lysate, 3D7 strain, counter-screen for P. falciparum growth inhibition project (AID 2304);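 note: 0% = vehicle and 100% = reference inhibitor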; details: P. falciparum 3D7 crude extract, LDH APAD/NBT absorbance; at 2 µM; stronger effect = higher value
Chain of L-lactate dehydrogenase (Plasmodium falciparum (isolate CDC / Honduras)) (Q27743 whole entry, looked up): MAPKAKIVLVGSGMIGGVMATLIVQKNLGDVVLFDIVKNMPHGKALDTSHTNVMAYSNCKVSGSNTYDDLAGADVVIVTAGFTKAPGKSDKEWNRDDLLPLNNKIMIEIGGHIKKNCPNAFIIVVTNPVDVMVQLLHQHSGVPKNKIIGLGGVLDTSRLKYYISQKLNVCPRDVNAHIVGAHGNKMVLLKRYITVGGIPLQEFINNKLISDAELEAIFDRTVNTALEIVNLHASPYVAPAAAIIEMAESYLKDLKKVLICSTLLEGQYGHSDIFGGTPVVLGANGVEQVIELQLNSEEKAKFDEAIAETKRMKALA

[4] = inhibition of 3D7 malaria parasite growth – strain 3D7 (AID 2306);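 note: 0% = DMSO wells and 100% = chloroquine plus artemisinin control wells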; details: P. falciparum 3D7 erythrocytic growth, LDH absorbance, 72 h; at 2 µM; stronger effect = higher value
[5] = biological target: Calcium-dependent protein kinase 1 (Plasmodium falciparum (isolate 3D7)) (UniProt P62344); test: PfCDPK1 kinase inhibitors, biochemical, TCAMS library (AID 1159585; cut-off not given, nearly all actives have IC50 up to about 0.98 µM;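 note: inhibitors leave more ATP so luminescence rises with inhibition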); details: recombinant PfCDPK1, Kinase-Glo ATP depletion luminescence
Chain of Calcium-dependent protein kinase 1 (Plasmodium falciparum (isolate 3D7)) (P62344 whole entry, looked up): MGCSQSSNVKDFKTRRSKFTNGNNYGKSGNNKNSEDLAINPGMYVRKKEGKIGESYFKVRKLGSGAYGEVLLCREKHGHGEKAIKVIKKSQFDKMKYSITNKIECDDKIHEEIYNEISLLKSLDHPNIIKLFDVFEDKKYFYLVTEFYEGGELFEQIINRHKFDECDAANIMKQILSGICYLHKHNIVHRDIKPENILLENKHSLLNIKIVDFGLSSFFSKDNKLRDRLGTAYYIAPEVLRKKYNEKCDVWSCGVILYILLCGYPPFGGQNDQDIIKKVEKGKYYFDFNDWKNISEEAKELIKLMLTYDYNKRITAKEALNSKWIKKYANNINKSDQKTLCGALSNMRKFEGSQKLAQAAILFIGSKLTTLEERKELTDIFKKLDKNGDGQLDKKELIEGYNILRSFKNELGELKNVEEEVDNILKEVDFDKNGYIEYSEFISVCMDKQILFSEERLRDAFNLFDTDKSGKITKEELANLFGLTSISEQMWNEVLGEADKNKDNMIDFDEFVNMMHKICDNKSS

[6] = biological target: Plasmodium falciparum protein kinase 6 (PK6, PF3D7_1337100) (UniProt Q8IDW1); test: PfPK6 kinase inhibitors, biochemical, TCAMS library (AID 1159586); details: recombinant PfPK6, Kinase-Glo ATP depletion luminescence
Chain of Plasmodium falciparum protein kinase 6 (PK6, PF3D7_1337100) (Q8IDW1 1-305): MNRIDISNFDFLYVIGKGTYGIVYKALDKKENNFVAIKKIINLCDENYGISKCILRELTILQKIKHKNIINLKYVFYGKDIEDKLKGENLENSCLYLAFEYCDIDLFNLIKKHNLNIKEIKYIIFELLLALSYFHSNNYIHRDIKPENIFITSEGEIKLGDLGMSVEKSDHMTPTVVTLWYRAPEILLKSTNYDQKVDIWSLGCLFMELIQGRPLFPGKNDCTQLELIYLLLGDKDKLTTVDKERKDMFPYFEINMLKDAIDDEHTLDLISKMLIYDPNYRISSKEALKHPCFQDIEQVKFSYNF

[7] = biological target: Protein kinase 7 (PK7), Plasmodium falciparum 3D7 (PF3D7_0213400) (UniProt Q7YTF7); test: inhibition of Plasmodium PK7 catalytic activity – biochemical, TCAMS antimalarial set, Kinase-Glo luminescence (AID 1159587); details: recombinant PfPK7, Kinase-Glo ATP depletion luminescence
Chain of Protein kinase 7 (PK7), Plasmodium falciparum 3D7 (PF3D7_0213400) (Q7YTF7 1-343): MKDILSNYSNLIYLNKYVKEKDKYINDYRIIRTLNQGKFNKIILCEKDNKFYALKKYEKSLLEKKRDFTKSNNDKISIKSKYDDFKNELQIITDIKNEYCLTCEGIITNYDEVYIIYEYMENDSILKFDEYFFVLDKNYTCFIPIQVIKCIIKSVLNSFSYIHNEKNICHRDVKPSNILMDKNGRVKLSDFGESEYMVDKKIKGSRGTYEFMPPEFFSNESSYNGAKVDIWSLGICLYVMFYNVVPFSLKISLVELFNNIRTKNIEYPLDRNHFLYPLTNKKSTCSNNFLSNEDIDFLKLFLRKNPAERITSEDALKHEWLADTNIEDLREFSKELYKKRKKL

[8] = biological target: Calcium-dependent protein kinase 4 (Plasmodium falciparum (isolate 3D7)) (UniProt Q8IBS5); test: PfCDPK4 kinase inhibitors, biochemical, TCAMS library (AID 1159588; cut-off not given, nearly all actives have IC50 up to about 0.91 µM); details: recombinant PfCDPK4, Kinase-Glo ATP depletion luminescence
Chain of Calcium-dependent protein kinase 4 (Plasmodium falciparum (isolate 3D7)) (Q8IBS5 whole entry, looked up): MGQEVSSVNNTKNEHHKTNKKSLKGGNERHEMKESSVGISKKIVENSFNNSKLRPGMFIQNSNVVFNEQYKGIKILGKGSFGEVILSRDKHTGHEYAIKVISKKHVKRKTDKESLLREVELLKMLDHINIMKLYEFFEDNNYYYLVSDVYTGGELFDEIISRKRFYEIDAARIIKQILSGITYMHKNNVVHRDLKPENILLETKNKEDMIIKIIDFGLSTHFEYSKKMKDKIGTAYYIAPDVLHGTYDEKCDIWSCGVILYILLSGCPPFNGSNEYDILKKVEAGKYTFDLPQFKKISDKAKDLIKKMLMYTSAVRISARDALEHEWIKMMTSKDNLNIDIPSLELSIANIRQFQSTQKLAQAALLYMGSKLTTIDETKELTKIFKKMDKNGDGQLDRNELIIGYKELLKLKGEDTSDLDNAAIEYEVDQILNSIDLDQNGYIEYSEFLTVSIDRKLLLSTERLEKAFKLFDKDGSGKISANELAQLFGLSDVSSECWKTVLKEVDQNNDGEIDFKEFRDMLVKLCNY

CCOC(C(=O)OCC1CCCN(C)C1)(c1ccccc1)c1ccccc1 (stereo unspecified)
inactive: growth inhibition [1] 3% | inhibition [2] 13% | inhibition [3] 0% | outcome [5] | outcome [6] | outcome [7] | outcome [8]
active: growth inhibition [4] 98%

CC(Cc1ccc(OCCOc2ccccc2)cc1)NCC(O)c1cccc(Cl)c1 (stereo unspecified)
inactive: inhibition [2] 12% | inhibition [3] 1% | outcome [5] | outcome [6] | outcome [7] | outcome [8]
active: growth inhibition [1] 99% | growth inhibition [4] 99%

Oc1ccccc1CNCC(O)c1cccc(C(F)(F)F)c1 (stereo unspecified)
inactive: inhibition [2] 1% | inhibition [3] 0% | outcome [5] | outcome [6] | outcome [7] | outcome [8]
active: growth inhibition [1] 97% | growth inhibition [4] 100%

CC[C@H]1CN2CC[C@@H]1C[C@H]2[C@H](O)c1cc(N2CCC(O)(c3ccc(Cl)cc3)CC2)nc2ccc(OC)cc12
inactive: inhibition [2] 21% | inhibition [3] -8% | outcome [5] | outcome [6] | outcome [7] | outcome [8]
active: growth inhibition [1] 98% | growth inhibition [4] 101%

O=C(CNC1CCCCC1)c1ccc(O)c(O)c1
active: growth inhibition [1] 99% | inhibition [2] 61% | growth inhibition [4] 102%
inactive: inhibition [3] 4% | outcome [5] | outcome [6] | outcome [7] | outcome [8]

Cc1cc(CN2CCN(CCOC(c3ccccc3)c3ccccc3)CC2)ccc1O
inactive: inhibition [2] 9% | inhibition [3] -1% | outcome [5] | outcome [6] | outcome [7] | outcome [8]
active: growth inhibition [1] 96% | growth inhibition [4] 97%

COC(=O)c1sccc1NC(=S)NC1CCC(CN2CCC(c3c[nH]c4ccccc34)CC2)CC1 (stereo unspecified)
active: growth inhibition [4] 97% and 100%
inactive: inhibition [2] 25% and 34% | inhibition [3] 0% and -1% | outcome [5] | outcome [6] | outcome [7] | outcome [8]
54% (active) and 49% (inactive): growth inhibition [1]

COCCNCc1cccc(-c2cccc(CN(C(=O)Nc3ccccc3)C3CCN(Cc4ccccc4)CC3)c2)c1
inactive: inhibition [2] 28% | inhibition [3] -1% | outcome [5] | outcome [6] | outcome [7] | outcome [8]
active: growth inhibition [1] 65% | growth inhibition [4] 100%

CCN(CC)CCN1C(=O)C(O)(c2ccccc2Cl)c2c1cc(C#N)cc2C(F)(F)F (stereo unspecified)
inactive: growth inhibition [1] 19% | inhibition [2] 21% | inhibition [3] -1% | outcome [5] | outcome [6] | outcome [7] | outcome [8]
active: growth inhibition [4] 88%

CC(=O)Nc1ccc(CN2CCC(N(C)c3cc(NC(=O)c4ccc(F)cc4)ccn3)CC2)cc1
active: growth inhibition [4] 95%
inactive: growth inhibition [1] 5% | inhibition [2] 0% | inhibition [3] -1% | outcome [5] | outcome [6] | outcome [7] | outcome [8]

COCCNCc1ccc(-c2ccc(CN(C(=O)NC3CCCCC3)C3CCN(Cc4ccccc4)CC3)cc2)cc1
inactive: inhibition [2] 29% | inhibition [3] -1% | outcome [5] | outcome [6] | outcome [7] | outcome [8]
active: growth inhibition [1] 84% | growth inhibition [4] 94%

CC(C)(C)c1cc(/C=C/C(=O)NC2CCC(CN3CCC(c4c[nH]c5ccccc45)CC3)CC2)cc(C(C)(C)C)c1O (stereo unspecified)
inactive: inhibition [3] -3% and -5% | outcome [5] | outcome [6] | outcome [7] | outcome [8]
active: growth inhibition [1] 100% | inhibition [2] 98% and 99% | growth inhibition [4] 101% and 102%

CNC(=O)c1ccc2[nH]cc(C3CCN(CC4CCC(NC(=O)/C=C/c5ccccc5Cl)CC4)CC3)c2c1 (stereo unspecified)
active: growth inhibition [4] 100%
inactive: growth inhibition [1] 19% | inhibition [2] 12% | inhibition [3] 3% | outcome [5] | outcome [6] | outcome [7] | outcome [8]

O=C(/C=C/c1ccc(Cl)c(Cl)c1)N1CCC(CN2CCC(c3c[nH]c4cc5c(cc34)OCO5)CC2)CC1
active: growth inhibition [1] 75% | growth inhibition [4] 102%
inactive: inhibition [2] 41% | inhibition [3] -2% | outcome [5] | outcome [6] | outcome [7] | outcome [8]

O=C(/C=C/c1ccccc1Cl)NC1CCC(CN2[C@@H]3CC[C@H]2CC(c2c[nH]c4ccccc24)C3)CC1 (stereo partly specified)
active: growth inhibition [1] 98% | inhibition [2] 56% | growth inhibition [4] 102%
inactive: inhibition [3] 3% | outcome [5] | outcome [6] | outcome [7] | outcome [8]

CCCCCSc1cc(O)c(C(CNC)C(C)C)cc1OC (stereo unspecified)
inactive: inhibition [2] 5% | inhibition [3] -4% | outcome [5] | outcome [6] | outcome [7] | outcome [8]
active: growth inhibition [1] 99% | growth inhibition [4] 100%

CN(C)c1cccc(CN2CC=C(c3c[nH]c4ccc(Cl)cc34)CC2)c1
active: growth inhibition [1] 87% | growth inhibition [4] 93%
inactive: inhibition [2] 40% | inhibition [3] 3% | outcome [5] | outcome [6] | outcome [7] | outcome [8]

C[C@@H](CC1CCCCC1)NCc1ccccc1O
inactive: inhibition [2] 9% | inhibition [3] 3% | outcome [5] | outcome [6] | outcome [7] | outcome [8]
active: growth inhibition [1] 67% | growth inhibition [4] 98%

COC(=O)c1ccc(CC(C)NCC(O)c2cccc(C(F)(F)F)c2)c(OC)c1 (stereo unspecified)
inactive: inhibition [2] 5% | inhibition [3] 7% | outcome [5] | outcome [6] | outcome [7] | outcome [8]
active: growth inhibition [1] 98% | growth inhibition [4] 100%

O=C(/C=C/c1cc(C(F)(F)F)ccc1F)N1CCC(CN2CCC(c3c[nH]c4ccccc34)CC2)CC1
inactive: growth inhibition [1] 14% | inhibition [2] 22% | inhibition [3] -1% | outcome [5] | outcome [6] | outcome [7] | outcome [8]
active: growth inhibition [4] 96%

CC(C)CN1CCC(N(C)c2cc(NC(=O)c3cccc(F)c3)ccn2)CC1
inactive: growth inhibition [1] 10% | inhibition [2] 8% | inhibition [3] -1% | outcome [5] | outcome [6] | outcome [7] | outcome [8]
active: growth inhibition [4] 97%

CC(Cc1ccc(NC(=O)CCCc2ccccc2)cc1)NCCc1cccc(Cl)c1 (stereo unspecified)
inactive: growth inhibition [1] 3% | inhibition [2] 12% | inhibition [3] -5% | outcome [5] | outcome [6] | outcome [7] | outcome [8]
active: growth inhibition [4] 94%
